# High-throughput results as filed in PubChem.
# TDP1 block = inhibitors of human tyrosyl-DNA phosphodiesterase TDP1; Q9NUW8; recombinant TDP1, AlphaScreen DNA substrate cleavage; Potency, µM (top dose mostly 130 µM), without a hit: at the highest dose activity change, negative = inhibition, actives largely listed as inhibitors; actives 0.28% (n = 350,000); also: potency is read from the fitted curve at half-maximal effect; % is scaled to controls: 0 for no effect and ±100 for the full control effect; nearly all actives have a fitted effect of over 40% in size
# Target sequence (Q9NUW8 whole entry, looked up): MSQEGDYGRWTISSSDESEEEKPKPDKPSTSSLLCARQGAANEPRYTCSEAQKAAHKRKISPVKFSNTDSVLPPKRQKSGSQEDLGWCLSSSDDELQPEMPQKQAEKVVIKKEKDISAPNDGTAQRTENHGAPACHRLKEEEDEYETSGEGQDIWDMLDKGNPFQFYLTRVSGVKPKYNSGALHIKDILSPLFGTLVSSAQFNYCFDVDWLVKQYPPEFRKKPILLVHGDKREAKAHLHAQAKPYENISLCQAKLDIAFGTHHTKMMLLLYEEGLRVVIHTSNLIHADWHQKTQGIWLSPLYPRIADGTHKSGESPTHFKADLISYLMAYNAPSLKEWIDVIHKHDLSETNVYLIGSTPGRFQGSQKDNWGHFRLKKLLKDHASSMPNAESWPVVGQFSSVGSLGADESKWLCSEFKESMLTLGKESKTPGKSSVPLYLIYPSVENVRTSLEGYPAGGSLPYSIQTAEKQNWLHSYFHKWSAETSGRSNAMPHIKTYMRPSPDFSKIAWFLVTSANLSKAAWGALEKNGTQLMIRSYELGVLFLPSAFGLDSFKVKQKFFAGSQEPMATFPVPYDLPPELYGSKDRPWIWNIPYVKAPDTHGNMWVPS
#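 AlphaScreen read-out: signal falls as enzyme removes the 3' tyrosine-FITC from a 5'-biotinylated DNA oligo (15 nM, 5 min, RT). Enzyme was E. coli-made recombinant Tdp1 at 1 nM, exposed to compound for 15 min beforehand; beads 10 ug/ml, 10 min.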
# IL-1B inflam inh = inflammasome signaling inhibition, IL-1 beta readout; activity change, % at 57.5 µM; THP-1 LPS/ATP IL-1B secretion, AlphaLISA, 16 h; active compounds read low; actives 4.7% (n = 360,000); AID 743279; in the data active = activity change below about -50%; inconclusive = mostly about -30% to -49%; also: % is scaled to controls: 0 for no effect and ±100 for the full control effect
#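 Secreted IL-1B measured by AlphaLISA bead assay after 16 h compound exposure of THP-1 cells; compounds (final up to 57.5 uM) added 1 h before LPS (250 ng/mL) and ATP (1.25 mM) stimulation; lower signal means less secretion.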
# HepG2 tox = kills HepG2 cells in TGF-b inhibitor counter-screen; HepG2 CAGA-GFP viability, ATP luminescence, 18 h; Potency, µM (top dose mostly 46.1 µM), without a hit: top-dose activity change, negative = cytotoxicity, most hits filed as cytotoxic; actives 0.76% (n = 410,000); also: potency is read from the fitted curve at half-maximal effect
#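 CellTiter-Glo luminescence gave cytotoxicity after 18 hours at 37 degrees C. The cells were HepG2 CAGA-GFP in 1% FBS DMEM, stimulated with 500 pg/mL TGF-beta after compound addition. %Activity was normalised to no-cell wells (complete cell-killing) and DMSO (no toxicity), and curves were fitted and classified.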
# DT40 TDP1 no CPT = qHTS for Inhibitors of human tyrosyl-DNA phosphodiesterase 1 (TDP1): qHTS in cells in absence of CPT; DT40 Tdp1-/- hTDP1 cells, no CPT, ATP luminescence, 48 h; Potency, µM (titrated, usually from 46.2 µM), without a hit: at the highest dose activity change, negative = growth inhibition, usual class: inhibitors; actives 15% (n = 420,000); AID 686978, 2013; also: potency is read from the fitted curve at half-maximal effect; % is scaled to controls: 0 for no effect and ±100 for the full control effect; nearly all actives have a fitted effect of over 55% in size
#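 Compound effects on proliferation are scored in DT40 Tdp1-/-;hTDP1 cells in the absence of CPT. ATP levels (CellTiter-Glo luminescence) are recorded after a ≥48 hr, 37 °C incubation.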
# TGFb SMAD3 inh = inhibitors of TGF-b signaling | HepG2 CAGA-GFP TGF-b/SMAD3 reporter, GFP fluorescence, 18 h; TGF-beta stimulated, 500 pg/mL final | Potency, µM (top dose mostly 46.1 µM), without a hit: at the highest dose activity, negative = inhibition, most hits filed as inhibitors | actives 1.2% (n = 410,000) | AID 588855; also: potency is read from the fitted curve at half-maximal effect; % is scaled to controls: 0 for no effect and ±100 for the full control effect; nearly all actives have a fitted effect of over 65% in size
#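 First, reporter cells (HEPG2 CAGA-GFP) rested 2 h at 37 degrees C. Next, compounds were pinned in and TGF-beta added to 500 pg/mL final. After 18 h, GFP was imaged per cell and summed per well.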
# TDP1 cell CPT = DT40-hTDP1 cell growth loss with CPT; chicken DT40 Tdp1-/-;hTDP1 cells + 20 nM CPT, ATP luminescence, 48 h; Potency, µM (highest dose often 46.2 µM), inactives show at the highest dose activity change, negative = growth inhibition, most hits filed as inhibitors; actives 12% (n = 420,000); also: potency is read from the fitted curve at half-maximal effect; % is scaled to controls: 0 for no effect and ±100 for the full control effect; nearly all actives have a fitted effect of over 55% in size
#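 Chicken DT40 Tdp1-/- cells stably complemented with human TDP1 were seeded at 400 cells/well in medium containing 20 nM camptothecin, exposed to pin-transferred compounds, and grown at 37 °C for at least 48 hr. Viability was read as ATP luminescence.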
# An asterisk follows results filed as active; i = inactive; ? = inconclusive; nt = no result given; [ ] = another dose, or the depositor's remark. Shown are actives, neighbours in structure and some others; about 19% of the full set was active somewhere. Unless noted, calls follow the shape of the dose curve; as a rule, active = well fitted curve in the direction sought with a large enough effect; inconclusive = small, poorly fitted or top-dose-only effect, or another doubt; inactive = no such curve, though single readings can be large; an effect the other way counts as inactive or inconclusive.
SMILES,TDP1 block,IL-1B inflam inh,HepG2 tox,DT40 TDP1 no CPT,TGFb SMAD3 inh,TDP1 cell CPT
N#C/C(=C1/SC[C@@H](c2ccc(Cl)cc2Cl)S1)n1ccnc1,nt,nt,nt,6µM*,nt,4.7µM*
CC1CCCCC12NC(=O)N(CC(=O)c1ccc3c(c1)OCO3)C2=O (centres undefined),-3%,-7,-23%,-9%,-4%,-12%
CCOC(=O)C(CC)n1cnc2c(nnn2-c2ccc(OC)cc2)c1=O (centres undefined),-5%,0,-4%,-9%,-19%,5%
Nc1nc2c(ncn2[C@@H]2O[C@H](CO)[C@@H](O)[C@H]2O)c(=O)[nH]1,-6%[56.1 µM],nt,nt,4%,nt,18%
CCO[C@H]1OC(C(=O)Nc2ccccc2)=C[C@@H](c2ccc(Br)cc2)[C@@H]1CCCO,3%,0,-4%,18µM*,?,16µM*
Clc1cccc(Nc2nc(-c3ccncc3)cs2)c1,3%,-61*,-47%,?,91%,?
CCOc1ccc2[nH]c(=O)c(CN(CCN3CCCC3)C(=S)Nc3ccccc3OC)cc2c1,3%,-62*,-19%,-19%,-18%,-29%
CC(C)(C)c1ccc(CSc2nnc(-c3ccccn3)n2Cc2ccco2)cc1,10%,-94*,-27%,?,?,?
COc1ccc(N2CC(NC(=O)COc3ccccc3)CC2=O)cc1OC (centres undefined),0%,nt,4%,7%,-15%,-1%
N#CCc1ccc(NC(=O)c2cc(S(=O)(=O)N3CCOCC3)ccc2Cl)cc1,3%,23,-29%,18µM*,-3%,16µM*
Cc1nc2ccccn2c1-c1nnco1,5%,0,-1%,-23%,22%,7%
COc1cccc(-c2ccc3ncnc(NC4CC4)c3c2)c1,nt,nt,nt,12µM*,nt,16µM*
Cc1cn2c(=O)cc(COc3ccc(NC(=O)c4ccccc4C)cc3)nc2s1,9%,nt,-1%,-5%,-49%,-10%
CC(OC(=O)c1ccco1)C(=O)Nc1nc(-c2ccccc2)cs1 (centres undefined),-1%,20,-7%,16µM*,4%,?
O=C(Nc1cccc(-c2cccc(Cl)c2)c1)C1CCN(Cc2ccon2)CC1,1%,-61*,-43%,29µM*,?,13µM*
COCc1ccc(CN2CCC(C(=O)Nc3cccc(-c4cscn4)c3)CC2)o1,4%,-73*,-11%,-25%,-10%,?
CC(C)NS(=O)(=O)c1ccc(Oc2ncc(C(F)(F)F)cc2Cl)cc1,3%,-2,-18%,?,-10%,?
COc1cc2c(cc1OC)C(c1ccccc1[N+](=O)[O-])=NCC2,nt,47,-4%,2.9µM*,-22%,5.8µM*
CC(=O)N1CCc2cc(S(=O)(=O)N3CCOCC3)ccc21,1%,10,4%,-10%,-4%,3%
CC1(c2ccccc2Cl)NC(=O)N(CC(=O)Nc2ccc(N3CCOCC3)cc2)C1=O (centres undefined),3%,2,2%,12%,-1%,13%
COc1ccc(NC(=O)c2ccccc2OCc2c(C)noc2C)cc1OC,2%,-1,5%,8%,-15%,-4%
Cc1ccc(-c2nc3cc(Cl)ccc3o2)cc1NC(=O)COc1ccccc1C,nt,nt,1%,11µM*,-1%,8.9µM*
Cc1cccc(-n2ccnc2SCC(=O)Nc2nc3ccccc3s2)c1,7%,nt,-17%,23µM*,-9%,?
Cc1ccc(-c2nn(CCC(=O)O)cc2/C=C\C(=O)c2ccc(Br)cc2)cc1,0%,-25,-52%,?,?,12µM*
O=C(OCC(=O)N1c2ccccc2Sc2ccccc21)c1cccnc1,-3%,24,-29%,?,-3%,-4%
SMILES,TDP1 block,IL-1B inflam inh,HepG2 tox,DT40 TDP1 no CPT,TGFb SMAD3 inh,TDP1 cell CPT
COc1ccc(CNC(=O)c2ccc(NC(=O)N3CCSc4ccccc43)cc2)cc1,0%,nt,3%,?,22%,?
O=C(Cc1ccc(-c2ccccc2)cc1)NCc1ccccc1,0%,4,1%,0.46µM*,?,0.52µM*
Cc1ccc(NS(=O)(=O)c2ccc(Cl)c(C(=O)Nc3ccccc3-c3nc4ccccc4[nH]3)c2)cc1C,6%,-13,-77%,8.2µM*,11µM*,7.3µM*
O=C(CCl)N1CCN(S(=O)(=O)c2ccc3c(c2)OCCCO3)CC1,0%,-96*,-101%,3.7µM*,?,5.2µM*
COc1ccc2c(c1)c(=O)c(C(=O)c1ccccc1)cn2CC(=O)Nc1ccc2c(c1)OCO2,6%,nt,-4%,-4%,-1%,?
COc1cc(NC(=O)COC(=O)c2n[nH]c3ccccc23)c(C)cc1[N+](=O)[O-],-3%,19,-40%,?,?,?
Cc1ccccc1-n1nc(CO)c(C(=O)NCC(c2ccccc2)c2ccccc2)n1,-7%,nt,-24%,21µM*,-14%,?
COCCCNc1nc2c(-c3ccc(Cl)cc3)nnn2c2ccccc12,-1%,39,13%,-6%,-4%,4%
COc1ccc(-n2c(O)c(/C=N/NS(=O)(=O)c3cccc([N+](=O)[O-])c3)c3ccccc3c2=O)cc1OC,-1%,34,-14%,18µM*,?,23µM*
O=C(Nc1ccc(O)c(-c2nc3ccccc3s2)c1)c1cc(=O)c2ccccc2o1,3%,8,-33%,8.2µM*,-18%,9.2µM*
O=C(N[C@H]1C/C=C\C[C@H](CC(=O)N(CCO)Cc2ccccc2)C(=O)NC[C@H](c2ccccc2)OC1=O)OCC1c2ccccc2-c2ccccc21,-11%,-2,-1%,6.5µM*,5%,6.5µM*
CC1CN(Cc2cccn2-c2cccnc2)Cc2cc(Cl)ccc2O1 (centres undefined),nt,nt,nt,18µM*,nt,-18%[9.04 µM]
CCOC(=O)c1c(NC(=O)CCS(=O)(=O)c2ccccc2)sc2c1CC(C)(C)NC2(C)C,4%,i,0%,?,?,-98%
CCn1c(O)c(N=NC(=O)C(O)c2ccccc2)c2ccccc21 (centres undefined),nt,-22,-15%,21µM*,17%,23µM*
CCCCCNC(=O)C(CCc1ccccc1)n1c(=O)c(-c2ccccc2)nc2ccccc21 (centres undefined),nt,16,nt,5.8µM*,nt,5.8µM*
